Measurements published in PubChem BioAssay (Tox21).
Unmarked numbers belong to inactive results. Results filed as inconclusive are left out. Where a call stands in place of a potency, no number is given. Active and inactive are the calls of the source. Unless noted, the call rests on the fitted dose curve; in most records, active means well fitted curve in the direction sought with a large enough effect in the repeat runs; inconclusive means weak or mixed curves; inactive means no such curve, though single readings can be large; an effect the other way counts as inactive or inconclusive.

Key:
[1] = qHTS assay for small molecule agonists of the p53 signaling pathway (AID 651631; calls by dose curve; further: nearly all actives have a fitted effect of over 15% in size)
Method in brief: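 Agonist mode screen using a stably integrated beta-lactamase gene under p53 response elements in HCT-116 cells. Compound exposure lasts 16 h at 37 °C; fluorescence intensity is measured following 2 h FRET substrate loading.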

[2] = qHTS assay for small molecules that induce genotoxicity in human embryonic kidney cells expressing luciferase-tagged ATAD5 (AID 651632); further: nearly all actives have a fitted effect of over 15% in size
Method in brief: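 Luminescence read-out: after 16 hr compound exposure at 37C, ATAD5-luciferase HEK293T cells received Amplite, 30 min RT, then CCD imaging. A rise in signal marks genotoxic stress.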

[3] = qHTS assay for small molecule agonists of the p53 signaling pathway - cell viability (AID 651633; calls by dose curve;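 further: p53RE-bla HCT reporter cells with a stable beta-lactamase p53 reporter; nearly all actives have a fitted effect of over 30% in size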)
Method in brief: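 p53RE-bla cells were treated with compound for 16 hours at 37 C. Cytotoxicity was then measured as CellTiter-Glo luminescence after 30 min at room temperature.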

[4] = qHTS assay for small molecules that induce genotoxicity in human embryonic kidney cells expressing luciferase-tagged ATAD5 - cell viability (AID 651634; calls by dose curve; further: nearly all actives have a fitted effect of over 25% in size)
Method in brief: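 HEK293T ATAD5-luc cells, 2,000/well; compound 15.5 hr, 37C/5% CO2; CellTiter-Fluor 30 min, 37C; fluorescence read.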

[5] = qHTS assay for small molecule disruptors of the mitochondrial membrane potential - cell viability (AID 720634; calls by dose curve;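 further: human HepG2 liver cancer cells; nearly all actives have a fitted effect of over 20% in size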)
Method in brief: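 Luminescence from CellTiter-Glo (ATP content) gave viability in HepG2 cells, read in the same wells as the MMP dye assay after 1 hr compound exposure at 37 C.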

[6] = qHTS assay to test for compound auto fluorescence at 590 nm (red) in HepG2 cells (AID 720674)
Method in brief: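 Seeding: 2,000 HepG2 cells/well, MEM/10% FBS, overnight 37 C. Dosing: compound vs DMSO. Incubation: 1 hr, 37 C, 5% CO2. Read: fluorescence 540 ex/590 em, Rose Bengal sodium as red reference.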

[7] = qHTS assay to test for compound auto fluorescence at 535 nm (green) in HepG2 cells (AID 720675)
[8] = qHTS assay to test for compound auto fluorescence at 460 nm (blue) in HEK293 cells (AID 720678)
Method in brief: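 Blue read-out at excitation 405 nm and emission 460 nm follows overnight compound exposure of HEK293 cells at 37C in 5% CO2. Activity is given as auto fluorescence equivalency to triamterene.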

[9] = qHTS assay to test for compound auto fluorescence at 535 nm (green) in HEK293 cells (AID 720680)
[10] = qHTS assay to test for compound auto fluorescence at 460 nm (blue) in HEK293 cell free culture (AID 720681)
Method in brief: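 Compounds were added to cell-free DMEM with 10% FBS and fluorescence read directly. The blue channel used 405 nm excitation and 460 nm emission, with triamterene as the reference fluorophore.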

[11] = qHTS assay to test for compound auto fluorescence at 535 nm (green) in HEK293 cell free culture (AID 720682)
Method in brief: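 No cells present: wells hold DMEM supplemented with 10% FBS, into which compound or vehicle is pinned. Green emission is then recorded (485 nm excitation, 535 nm emission) and scaled to fluorescein.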

[12] = qHTS assay to test for compound auto fluorescence at 590 nm (red) in HEK293 cell free culture (AID 720683)
Method in brief: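 Cell-free wells of DMEM with 10% FBS received compound, and intrinsic fluorescence was read at excitation/emission 540/590 nm. Values expressed as equivalence to Rose Bengal sodium.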

[13] = qHTS assay to test for compound auto fluorescence at 590 nm (red) in HepG2 cell free culture (AID 720684)
Method in brief: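 Rose Bengal sodium served as the reference for red signal. Test compounds were dispensed into serum-containing MEM (10% FBS) without cells, and plates were read at 540/590 nm.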

[14] = qHTS assay to test for compound auto fluorescence at 460 nm (blue) in HepG2 cell free culture (AID 720685)
Method in brief: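 Cell-free plates of MEM plus 10% FBS received 23 nL compound or DMSO vehicle; blue-channel (405/460 nm) intensity scored against triamterene as reference fluorophore.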

[15] = qHTS assay to test for compound auto fluorescence at 535 nm (green) in HepG2 cell free culture (AID 720686)
[16] = qHTS assay to test for compound auto fluorescence at 460 nm (blue) in HepG2 cells (AID 720687)
Method in brief: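 HepG2 cells in MEM with 10% FBS, attached overnight at 37 C, were exposed to compound or DMSO for 1 hr at 37 C, 5% CO2. Blue fluorescence was read at 405/460 nm, with triamterene as reference fluorophore.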

[17] = target: Glucocorticoid receptor (Homo sapiens) (UniProt P04150); test: qHTS assay to identify small molecule agonists of the glucocorticoid receptor (GR) signaling pathway (AID 720691; active means well fitted activation curve with a large enough effect in the signal ratio in the repeat runs, not every such curve was filed as active; the % refers to the signal ratio); details: GR-bla HeLa, beta-lactamase reporter ratio, 18 h; activation: at 62.4 µM (top of the series)
Chain of Glucocorticoid receptor (Homo sapiens) (P04150 whole entry, looked up): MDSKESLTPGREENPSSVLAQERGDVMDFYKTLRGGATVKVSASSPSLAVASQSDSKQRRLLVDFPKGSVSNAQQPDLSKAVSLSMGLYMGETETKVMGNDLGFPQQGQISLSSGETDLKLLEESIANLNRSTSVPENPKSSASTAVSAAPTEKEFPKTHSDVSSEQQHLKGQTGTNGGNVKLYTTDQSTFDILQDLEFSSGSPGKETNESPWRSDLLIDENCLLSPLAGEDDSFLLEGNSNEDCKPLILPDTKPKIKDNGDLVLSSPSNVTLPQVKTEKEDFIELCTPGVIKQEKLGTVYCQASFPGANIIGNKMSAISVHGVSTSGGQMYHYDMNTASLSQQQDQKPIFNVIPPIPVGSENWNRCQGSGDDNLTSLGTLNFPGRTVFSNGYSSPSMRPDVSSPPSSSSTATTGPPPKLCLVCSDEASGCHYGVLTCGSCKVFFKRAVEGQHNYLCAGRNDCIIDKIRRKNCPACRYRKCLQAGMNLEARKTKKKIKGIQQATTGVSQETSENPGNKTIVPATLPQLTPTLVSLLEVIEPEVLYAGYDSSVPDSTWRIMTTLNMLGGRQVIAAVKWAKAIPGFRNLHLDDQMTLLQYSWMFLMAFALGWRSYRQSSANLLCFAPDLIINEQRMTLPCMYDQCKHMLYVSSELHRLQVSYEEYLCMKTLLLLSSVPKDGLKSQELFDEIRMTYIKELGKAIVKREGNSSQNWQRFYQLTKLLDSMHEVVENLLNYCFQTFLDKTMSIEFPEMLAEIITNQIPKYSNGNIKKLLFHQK
Method in brief: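 HeLa GR-bla reporter line; cells pre-incubated 4 h, compound in DMSO 18 h at 37 C; LiveBLAzer B/G FRET substrate 2 h RT; fluorescence intensity read-out.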

[18] = qHTS assay for small molecule disruptors of the mitochondrial membrane potential (AID 720635); further: potency means the concentration at half of the fitted maximal effect
Method in brief: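 HepG2 cells exposed to compound 1 hr at 37C, then Mito-MPS dye 30 min. Ratio read of aggregate (540/590 nm) versus monomer (490/535 nm) fluorescence.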

[19] = qHTS assay to test for compound auto fluorescence at 590 nm (red) in HEK293 cells (AID 720679)
Method in brief: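 Red channel, Ex/Em 540/590nm; signal expressed as equivalency to Rose Bengal sodium. HEK293, 2,000 cells/well, 10% dialyzed FBS; 23 nL compound pinned after 4-5 hr attachment; overnight 37C/5% CO2 before reading.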

[20] = target: Glucocorticoid receptor (Homo sapiens) (UniProt P04150); test: qHTS assay to identify small molecule antagonists of the glucocorticoid receptor (GR) signaling pathway (AID 720692; active means well fitted inhibition curve with a large enough effect in the signal ratio in the repeat runs, not every such curve was filed as active; the % refers to the signal ratio)
Method in brief: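 Read-out: beta-lactamase FRET substrate fluorescence, 2 h at room temperature, in HeLa cells stably carrying a GRE-driven bla reporter. Compounds were co-incubated with 5 nM dexamethasone agonist (final) for 18 h at 37 C.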

SMILES	Potency [1]	outcome [2]	Potency [3]	Potency [4]	Potency [5]	outcome [6]	outcome [7]	outcome [8]	outcome [9]	outcome [10]	outcome [11]	outcome [12]	outcome [13]	outcome [14]	outcome [15]	outcome [16]	Potency [17]	Potency [18]	outcome [19]	Potency [20]
N[C@@H](Cc1cc(I)c(Oc2cc(I)c(O)c(I)c2)c(I)c1)C(=O)O	inactive	inactive	inactive	inactive	inactive	inactive	inactive	inactive	inactive	inactive	inactive	inactive	inactive	inactive	inactive	inactive	inactive			
O=C(O)c1cc(O)c(O)c(O)c1	inactive	inactive	inactive		inactive	inactive	inactive	inactive	inactive	inactive	inactive	inactive	inactive	inactive	inactive	inactive	inactive	inactive		
CCCCC(CC)CO (stereo unspecified)	inactive		inactive	inactive	inactive	inactive	inactive		inactive	inactive	inactive	inactive	inactive	inactive	inactive	inactive	inactive	inactive	inactive	inactive
Nc1ccccc1[N+](=O)[O-]	inactive	inactive	inactive	inactive	inactive	inactive	inactive		inactive	inactive	inactive	inactive	inactive	inactive	inactive	inactive	inactive	48.6 µM (active)	inactive	inactive
O=C(O)c1ccc2c(c1)C(=O)OC2=O	inactive	inactive	inactive	inactive	inactive	inactive	inactive		inactive	inactive	inactive	inactive	inactive	inactive	inactive	inactive	inactive	inactive	inactive	inactive
CCc1cccc(C)c1N	inactive	inactive	inactive	inactive	inactive	inactive	inactive		inactive	inactive	inactive	inactive	inactive	inactive	inactive	inactive	inactive	inactive	inactive	inactive
Cc1cc(C)c(C)cc1C	inactive	inactive	inactive	inactive		inactive	inactive	inactive	inactive	inactive	inactive	inactive	inactive	inactive	inactive	inactive			inactive	
CN(C)CCC(c1ccc(Cl)cc1)c1ccccn1 (stereo unspecified)	inactive		inactive	inactive	inactive	inactive	inactive		inactive	inactive	inactive	inactive	inactive	inactive	inactive	inactive	inactive	inactive	inactive	inactive
c1ccc2scnc2c1	inactive	inactive	inactive	inactive	inactive	inactive	inactive		inactive	inactive	inactive	inactive	inactive	inactive	inactive	inactive	inactive	inactive	inactive	inactive
FC(F)(F)c1ccc(Cl)c(Cl)c1	inactive	inactive	inactive	inactive	inactive	inactive	inactive		inactive	inactive	inactive	inactive	inactive	inactive	inactive	inactive	inactive	inactive	inactive	inactive
CC1=C(C)S(=O)(=O)CCS1(=O)=O	inactive	inactive	inactive	inactive	inactive	inactive	inactive	inactive	inactive	inactive	inactive	inactive	inactive	inactive	inactive	inactive	inactive			inactive
CN(C)CCC(c1ccccc1)c1ccccn1 (stereo unspecified)	inactive		inactive	inactive	inactive	inactive	inactive		inactive	inactive	inactive	inactive	inactive	inactive	inactive	inactive	inactive		inactive	inactive
